The text below walks through data of PubChem BioAssay.

Calls of active or inactive are those of the source. No rule for the calls is given here. Where a SMILES comes first, the peptide text is derived from it. [ ]: non-standard residue; d: D form. ξ: configuration not given here. ξV = CC(C)C(N)C(=O)O

The target in this assay is Pantothenate synthetase (Mycobacterium tuberculosis (strain ATCC 25618 / H37Rv)) (UniProt P9WIL5). The experiment in a line: Recombinant Mtb pantothenate synthetase (PanC) inhibitors, coupled enzyme, confirmatory (AID 375).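 Also: 0% = full reaction with vehicle and 100% = no enzyme background.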 To be noted: coupled enzyme assay; at 10 µM, hits give high values.
Sequence of Pantothenate synthetase (Mycobacterium tuberculosis (strain ATCC 25618 / H37Rv)) (P9WIL5 whole entry, looked up): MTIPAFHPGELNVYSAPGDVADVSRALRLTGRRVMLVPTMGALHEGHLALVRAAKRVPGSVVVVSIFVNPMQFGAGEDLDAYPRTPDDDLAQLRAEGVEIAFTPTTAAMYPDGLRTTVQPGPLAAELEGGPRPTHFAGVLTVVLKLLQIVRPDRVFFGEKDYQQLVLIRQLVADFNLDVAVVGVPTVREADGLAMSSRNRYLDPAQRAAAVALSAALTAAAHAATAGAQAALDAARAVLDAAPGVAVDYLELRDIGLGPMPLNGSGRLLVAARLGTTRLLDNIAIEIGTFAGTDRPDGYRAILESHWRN
As a reminder, the inhibition is the drop in the measured response relative to a control, in per cent. As to `COc1ccc(N(CC(=O)Nc2ccc3c(c2)OCO3)S(=O)(=O)c2c(C)nn(C)c2C)cc1`, the inhibition is 0% (inactive).

Regarding `O=C(Nc1nc(-c2ccccc2)cs1)C1CCCO1` (stereo not given), the inhibition was 3% (inactive).

Regarding `COCCN(C(=O)CNC(=O)c1ccco1)C(C(=O)NC1CCCCC1)c1cccc(OC)c1` (stereo not given), the inhibition was 0% (inactive).

Turning to `Cn1c(NCc2cccc(Br)c2)nc2ccccc21`, the inhibition was 1% (inactive).

With `Cc1nc2sc(C(c3ccc(Br)cc3)N3CC(C)OC(C)C3)c(O)n2n1` (stereo not given), the inhibition was 0% (inactive).

As to `CCOC(=O)N1CCN(C(=O)Nc2ccc3oc(C)nc3c2)CC1`, the inhibition is 7% (inactive).

Regarding `CCCNC(=O)N1CCN(S(=O)(=O)c2ccc(C)c(C)c2)CC1`, the inhibition was 4% (inactive).

On to `COCCn1c(C23CC4CC(CC(C4)C2)C3)n[nH]c1=S`, for which the inhibition was 0% (inactive).

Take `COc1cc2c(cc1OC)C(c1cc(OC)c(OC)c(OC)c1)NCC2` (stereo not given): the inhibition is 0% (inactive).

For `CCc1ccc(NC(=O)C2CC(=O)N(C(C)C)C2)cc1` (stereo not given), the inhibition is 0% (inactive).

`CCN(C(=O)c1cc(Cl)ccc1OC)c1ccccc1`: the inhibition was 0% (inactive).

Take `O=C(CSc1nc2ccccc2o1)N1CCN(C(=O)c2ccco2)CC1`: the inhibition was 0% (inactive).

On to `CCC(=O)O[C@@H]1CC(=O)O[C@H](C)CC=CC=C[C@@H](O)[C@H](C)C[C@H](CC=O)[C@H](O[C@H]2O[C@H](C)[C@@H](O[C@H]3C[C@@](C)(O)[C@@H](OC(=O)CC)[C@H](C)O3)[C@H](N(C)C)[C@H]2O)[C@H]1OC`, for which the inhibition is 4% (inactive).

With `O=C1C(c2ccncc2)=C(O)c2ccccc21`, the inhibition is 0% (inactive).

With `O=C(Nc1ccccc1C(=O)NCC1CCCO1)c1ccco1` (stereo not given), the inhibition is 1% (inactive).

In the case of `CCN(CC)CCn1c(=N)n(CCO)c2ccccc21`, the inhibition was 0% (inactive).

With `CCOC(=O)N1CCN(CC(=O)Nc2c(C(=O)OC)[nH]c3cccc(Cl)c23)CC1`, the inhibition is 0% (inactive).

For `Cc1oc(-c2ccc(Cl)cc2)nc1CS(=O)CC(=O)NCCCN(C)C1CCCCC1` (stereo not given), the inhibition was 0% (inactive).

In the case of `CC(=O)N=c1sc(S(N)(=O)=O)nn1C`, the inhibition is 0% (inactive).

Regarding `O=C(O)c1ccc(COc2c(F)c(F)cc(F)c2F)cc1`, the inhibition was 0% (inactive).

Regarding `Cc1occc1-c1nc(-c2ccncc2)no1`, the inhibition is 3% (inactive).

As for `CN(C)CCCN1c2ccccc2Sc2ccc(Cl)cc21`, the inhibition was 0% (inactive).

In the case of `COc1ccc(C)cc1NC(=O)CN(Cc1nnc(-c2ccc(Cl)cc2)o1)C1CCCC1`, the inhibition is 0% (inactive).

For `COc1ccccc1N1CCN(C(=O)C(Cc2ccccc2)NC(=O)C2CCCCC2)CC1` (stereo not given), the inhibition is 5% (inactive).

Take `CC(C)C1N=C2c3ccccc3N=C(SCc3cc(=O)n4ccccc4n3)N2C1=O` (stereo not given): the inhibition was 6% (inactive).

On to `COc1cccc2cc(C(=O)N3CCc4ccccc43)c(=O)oc12`, for which the inhibition is 1% (inactive).

Consider `Cc1cc(NC(=O)CCC(=O)N(CCc2ccccc2)C(C(=O)NC2CCCC2)c2ccco2)no1` (stereo not given), for which the inhibition is 7% (inactive).

Turning to `CN(C)CCOC(c1ccccc1)c1ccccc1`, the inhibition was 0% (inactive).

`O=C(NC1CCCCC1)C(c1ccccc1)N(Cc1ccco1)C(=O)Cn1cnc2ccccc21` (stereo not given): the inhibition is 0% (inactive).

As to `CO/C([O-])=N/c1c[n+](-c2ccc(C)cc2)no1`, the inhibition was 0% (inactive).

Regarding `Cc1ccccc1OCCCN1C(=O)C(=O)c2cccc(C)c21`, the inhibition is 0% (inactive).

Regarding `COc1ccc(C2CC(=O)c3c(C)nc(N4CCN(c5ccccc5)CC4)nc3C2)cc1` (stereo not given), the inhibition was 0% (inactive).

Take `COc1ccc(S(=O)(=O)C(C#N)c2nc3ccccc3nc2N2CCCC(C)C2)cc1` (stereo not given): the inhibition was 0% (inactive).

`CCOc1ccccc1N1CC(O)=C(c2nc3ccccc3s2)C1=N`: the inhibition was 9% (inactive).

For the molecule `CCCCN(CC)S(=O)(=O)N1CCC(C(=O)NCc2ccc(F)cc2)CC1`, the inhibition is 6% (inactive).

In the case of `c1ccc(C(Cc2nc(-c3ccccn3)no2)c2ccccc2)cc1`, the inhibition is 0% (inactive).

For the molecule `Cc1cc(NC(=O)CS(=O)(=O)c2cn(Cc3ccccc3Cl)c3ccccc23)no1`, the inhibition was 9% (inactive).

For the molecule `CC(=O)NC(C(=O)NCC(N)=O)C(C)C` (stereo not given) (Ac-[ξV]-Gly-NH2), the inhibition is 0% (inactive).

As for `Cc1cc(C)n2cc(CSc3nnnn3-c3ccc(Cl)cc3)nc2n1`, the inhibition was 0% (inactive).

As to `CC(C)CCN(C)C1CCN(S(=O)(=O)c2ccc(F)cc2)CC1`, the inhibition was 0% (inactive).
